Gal4-VP16 FLuc: counter-screen for ROR gamma inhibitors: Gal4-VP16 reporter | Potency, µM (series often up to 53.6 µM), inactives show at the highest dose activity, negative = inhibition, hits mostly inhibitors | actives 3.5% (n = 310,000) | AID 2546 | Drosophila S2 Gal4-VP16 UAS-luciferase, luminescence, 20 h;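 further: Gal4-VP16 expression switched on by copper sulfate through the metallothionein promoter; nearly all actives have a fitted effect of over 50% in size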
ELG1 DNA repair: blocks ELG1-dependent DNA repair in HEK293T cells | HEK293T ELG1-luciferase reporter, luminescence, 16 h; DNA damage induced by 5-fluorouridine | Potency, µM (top dose mostly 46.1 µM), without a hit: at the top dose activity change, negative = inhibition, most hits filed as inhibitors | AID 504467 | actives 2.3% (n = 330,000); further: nearly all actives have a fitted effect of over 55% in size
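Luminescence from the luciferase reporter, measured 30 min after ONE-Glo reagent at room temperature, was the read-out. Beforehand, 2,000 cells per well were exposed for 16 hr at 37 °C to 5-fluorouridine together with compound or vehicle.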
ALOX12 inh: ALOX12 (human) lipoxygenase inhibition; actives 1.1% (n = 580,000); purified 12hLO, xylenol orange hydroperoxide absorbance; Potency, µM (titrated, usually from 108 µM), for the others: top-dose activity change, negative = inhibition, actives largely listed as inhibitors; P18054; AID 1671190
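Hydroperoxide product was detected by ferrous iron/xylenol orange as the 573 to 405 nm absorbance ratio. Arachidonic acid at 40 uM (final) was turned over for 30 min at room temperature by 150 nM human 12hLO, pH 7.0 Hepes buffer, after 15 min compound preincubation.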
TDP1 cell CPT: DT40-hTDP1 cell growth loss with CPT; chicken DT40 Tdp1-/-;hTDP1 cells + 20 nM CPT, ATP luminescence, 48 h; Potency, µM (titrated, usually from 46.2 µM), inactives show top-dose activity change, negative = growth inhibition, most hits filed as inhibitors; actives 12% (n = 420,000); further: nearly all actives have a fitted effect of over 55% in size
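Chicken DT40 Tdp1-/- cells stably complemented with human TDP1 were seeded at 400 cells/well in medium containing 20 nM camptothecin, exposed to pin-transferred compounds, and grown at 37 °C for at least 48 hr. Viability was read as ATP luminescence.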
DT40 TDP1 no CPT: qHTS for Inhibitors of human tyrosyl-DNA phosphodiesterase 1 (TDP1): qHTS in cells in absence of CPT. actives 15% (n = 420,000). Potency, µM (titrated, usually from 46.2 µM), for the others: top-dose activity change, negative = growth inhibition, usual class: inhibitors. DT40 Tdp1-/- hTDP1 cells, no CPT, ATP luminescence, 48 h. AID 686978, 2013; further: nearly all actives have a fitted effect of over 55% in size
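Growth kinetics read by CellTiter-Glo luminescence after ≥48 hr at 37 °C. Cells: DT40 Tdp1-/- stably carrying human TDP1, 400 per well, compound exposure in the absence of CPT (DMSO vehicle).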
RORg inh: ROR gamma (mouse) transcription inhibition; P51450; Drosophila S2 Gal4-RORgamma UAS-luciferase reporter, 20 h; Potency, µM (doses to about 53.6 µM), inactives show at the top dose activity change, negative = inhibition, actives largely listed as inhibitors; actives 5.4% (n = 310,000); AID 2551; further: nearly all actives have a fitted effect of over 60% in size
Target sequence (P51450 whole entry, looked up, the tested form may be a part): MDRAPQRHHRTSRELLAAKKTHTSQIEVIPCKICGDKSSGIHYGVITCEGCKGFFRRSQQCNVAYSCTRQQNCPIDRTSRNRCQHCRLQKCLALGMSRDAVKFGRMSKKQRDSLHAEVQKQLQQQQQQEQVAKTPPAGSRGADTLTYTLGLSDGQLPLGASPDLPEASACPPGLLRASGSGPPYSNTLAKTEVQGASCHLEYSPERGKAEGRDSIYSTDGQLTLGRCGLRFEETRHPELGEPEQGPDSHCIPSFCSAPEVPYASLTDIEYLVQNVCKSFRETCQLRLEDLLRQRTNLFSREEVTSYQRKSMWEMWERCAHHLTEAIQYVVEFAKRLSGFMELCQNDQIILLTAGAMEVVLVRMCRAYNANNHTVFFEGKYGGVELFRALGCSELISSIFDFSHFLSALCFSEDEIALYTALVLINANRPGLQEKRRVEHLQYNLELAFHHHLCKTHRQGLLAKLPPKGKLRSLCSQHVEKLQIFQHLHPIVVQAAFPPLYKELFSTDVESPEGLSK
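Drosophila Schneider cells stably carrying a metallothionein-driven Gal4 DBD–ROR gamma fusion and a UAS-Photinus luciferase reporter were exposed to compound for 1 hr, then induced with copper sulfate (700 uM final) for 20 hr at ambient temperature before luminescence reading.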
Active calls of the source: *; ? = inconclusive; . = no result shown; [ ] = another dose, or the depositor's remark. An excerpt weighted towards active compounds, which were near 15% of everything screened. The call rests on the fitted dose curve; in most records, active means well fitted curve in the direction sought with a large enough effect; inconclusive means small, poorly fitted or top-dose-only effect, or another doubt; inactive means no such curve, though single readings can be large; an effect the other way counts as inactive or inconclusive. On the % scale 0 is the no-effect control and ±100 the full control effect; potency means the concentration at half of the fitted maximal effect.

SMILES	Gal4-VP16 FLuc	ELG1 DNA repair	ALOX12 inh	TDP1 cell CPT	DT40 TDP1 no CPT	RORg inh
CCc1nn(C(C)C(=O)N2CC(C)CC(C)C2)c(=O)c2cc3occc3n12 (stereo not drawn)	3%	9%	7%	-9%	-15%	-41%
O=C(c1ccccc1)N(Cc1ccc(F)cc1)Cc1nc2ccccc2c(=O)[nH]1	?	-30%	27%	?	-27%	3.5µM*
O=C(CNc1ccccc1OC(F)F)N1CCNC1=O	.	.	-8%	.	.	.
CCOC(=O)c1cc2cc(OC)ccc2n1C1CCN(CCc2ccccc2)CC1	.	.	-105%	?	?	.
COc1ccc(C)cc1NS(=O)(=O)c1ccc(NC(=O)CN(c2cc([N+](=O)[O-])ccc2C)S(C)(=O)=O)cc1	-10%	0%	-4%	9.2µM*	15µM*	-15%
COc1ccc(Nc2nc(N3CCOCC3)c3cnn(C)c3n2)cc1	.	.	10%	.	.	.
C=CCNC(=O)C(=O)Nc1ccc2c(c1)N(S(=O)(=O)c1cccs1)CCC2	.	?	5%	?	23µM*	.
CCC(=O)Nc1ccc(N2CCN(C(=O)c3ccccc3C)CC2)cc1	18%	1%	?	-20%	-15%	37%
Cc1cccc(OC[C@H]2C[C@@H](NCc3cccc4c3OCO4)[C@H](O)[C@@H]2O)n1	.	.	20µM*	.	.	.
Cc1ccccc1NC(=O)c1c(NC(=O)c2cccs2)sc2c1CCC(C)C2 (stereo not drawn)	.	.	-15%	-25%	?	.
COc1ccc(-n2nnnc2C(c2ccccc2OC(F)(F)F)N2CCN(C/C=C/c3ccccc3)CC2)cc1 (stereo not drawn)	.	.	0%	23µM*	16µM*	.
CC(C)(C)CN[C@@H](Cn1ccc(=O)[nH]c1=O)C(=O)O	.	.	12%[176 µM]	.	.	.
CSc1ccc(/C=C/C(=O)c2ccc(N(C)C)cc2)cc1	.	.	-11%	.	.	.
Cc1ccc(C23CC4CC(CC(C(=O)N(C)C)(C4)C2)C3)cc1	-1%	0%	14%	?	21µM*	-9%
Cc1ccc(NC(=O)c2nc3ccccc3nc2N2CCCC2)cc1	.	.	17%	.	.	.
COc1cc2ncnc(N[C@H](C)c3ccccc3)c2cc1OC	-6%	?	.	18µM*	23µM*	23%
COc1ccc(Cn2c(C)nc3c(c2=O)c2nc4ccccc4nc2n3Cc2ccco2)cc1	.	.	?	15µM*	8.2µM*	.
COC(=O)[C@@]1(C)CCC[C@@]2(C)c3ccc(O)c(C(C)C)c3CCC21 (stereo partly drawn)	?	.	.	16µM*	10µM*	?
Cc1noc(-c2cc(Br)cc(Br)c2O)n1	.	.	-3%	.	.	.
CCOC(=O)c1cnc(-n2nc(C)cc2C)nc1NC1CCCCC1	1.1µM*	-17%	?	4.6µM*	5.2µM*	0.35µM*
Cc1ccc(C2Cn3nnc(C(=O)N4CCC(C(=O)NCc5cc(F)ccc5F)CC4)c3CO2)cc1 (stereo not drawn)	.	.	17%	.	.	.
COc1ccc(CCn2c(=S)[nH]c3cc(C(=O)NCc4ccco4)ccc3c2=O)cc1OC	-3%	-22%	.	21µM*	16µM*	15%
O=C(COC(=O)c1cc(=O)c2ccccc2o1)Nc1cccc(Br)c1	.	.	-24%	.	.	.
Cc1ccc(-c2cc(C(=O)O)c3cc(Br)ccc3n2)cc1C	.	.	4%	.	.	.
O=C(Nc1ccc2nc(SCc3ccccc3)sc2c1)c1ccccc1F	.	.	-17%	16µM*	13µM*	.
Cc1cccc(/C=N/N(CCO)C2=NS(=O)(=O)c3ccccc32)c1	-3%	11%	12%	?	?	23%
O=C(NCCc1c[nH]c2ccccc12)Nc1ccccc1C(F)(F)F	.	.	-18%	23µM*	?	.
O=C1c2cc(Cl)ccc2OC2(CCNCC2)C12CC(c1ccc(Cl)cc1)=NO2 (stereo not drawn)	?	14%	.	18µM*	18µM*	-25%
